# Reference: article PMC4336329 (PLoS ONE, 2015)
# About 2,200 (0.71%) of roughly 310,000 compounds showed an effect of 50% or more. The effect is printed as a negative number. The entries come from a sample that favours strong results as a whole.
# Target: human ether-à-go-go-related gene (hERG) potassium channel (human, UniProt Q12809)
# Assay: primary screen, population patch clamp on CHO cells stably expressing hERG; higher = less effect of the substance
# Sequence of human ether-à-go-go-related gene (hERG) potassium channel (Q12809 whole entry, looked up): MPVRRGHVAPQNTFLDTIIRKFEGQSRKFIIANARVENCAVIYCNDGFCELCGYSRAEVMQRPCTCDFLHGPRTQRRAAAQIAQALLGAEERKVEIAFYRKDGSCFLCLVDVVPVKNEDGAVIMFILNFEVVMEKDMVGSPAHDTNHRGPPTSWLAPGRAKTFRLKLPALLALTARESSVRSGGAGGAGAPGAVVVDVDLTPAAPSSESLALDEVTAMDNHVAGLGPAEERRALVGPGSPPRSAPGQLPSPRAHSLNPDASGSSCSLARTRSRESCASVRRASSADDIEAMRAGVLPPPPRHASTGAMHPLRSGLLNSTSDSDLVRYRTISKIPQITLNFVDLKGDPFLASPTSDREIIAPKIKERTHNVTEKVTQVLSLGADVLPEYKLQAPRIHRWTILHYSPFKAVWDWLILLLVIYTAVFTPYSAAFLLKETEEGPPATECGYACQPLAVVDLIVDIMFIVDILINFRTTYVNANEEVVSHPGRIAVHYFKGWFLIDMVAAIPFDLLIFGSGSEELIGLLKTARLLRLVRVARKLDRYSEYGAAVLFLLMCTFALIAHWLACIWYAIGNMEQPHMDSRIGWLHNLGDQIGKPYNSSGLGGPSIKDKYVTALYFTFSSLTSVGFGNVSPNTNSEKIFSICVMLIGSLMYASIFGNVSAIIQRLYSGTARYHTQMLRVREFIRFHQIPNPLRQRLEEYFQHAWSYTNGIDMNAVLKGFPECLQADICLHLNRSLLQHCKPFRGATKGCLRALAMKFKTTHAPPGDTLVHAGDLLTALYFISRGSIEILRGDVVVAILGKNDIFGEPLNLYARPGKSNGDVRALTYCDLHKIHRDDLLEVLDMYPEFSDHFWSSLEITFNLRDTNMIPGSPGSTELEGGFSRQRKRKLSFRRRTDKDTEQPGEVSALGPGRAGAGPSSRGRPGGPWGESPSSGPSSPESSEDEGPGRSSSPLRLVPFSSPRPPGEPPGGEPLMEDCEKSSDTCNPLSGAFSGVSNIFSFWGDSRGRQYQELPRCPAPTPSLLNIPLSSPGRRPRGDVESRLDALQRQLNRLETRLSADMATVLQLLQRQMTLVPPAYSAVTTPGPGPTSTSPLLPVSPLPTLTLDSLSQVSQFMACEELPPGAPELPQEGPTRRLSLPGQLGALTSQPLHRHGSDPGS
row,Structure (SMILES),"hERG current change (%, negative = inhibition) at 1uM [%]"
1,Cc1[nH]nc2c1C(C(C)c1ccccc1)C(C#N)=C(N)O2 (centres unmarked),7.79
2,COc1cccc(CN2CCN(Cc3cccc4nonc34)CC2CCO)c1 (centres unmarked),-24
3,CC(=O)Nc1ccc(N(C(=O)c2ccccn2)C(C(=O)NC2CCCCC2)c2ccc(F)cc2)cc1 (centres unmarked),12.2
4,CCCCN(C)C(=O)C1CCN(Cc2cccnc2)CC1,10.1
5,COc1ccc(C2c3ccc(O)cc3Oc3ncn4nc(-c5ccccn5)nc4c32)cc1OC (centres unmarked),-50.1
6,COc1ccc(CN2CCN(c3ccccn3)CC2)c(OC)c1,-52
7,C/C(=N\OC(=O)c1ccc(Cl)cc1)c1nccs1,9.4
8,Cc1nnc(NC(=O)CN2C(=O)c3ccccc3S2(=O)=O)s1,7.28
9,COc1ccc(-c2noc(CCC(=O)NCCCN3CCC(C)CC3)n2)cc1,9.03
10,O=C(Nc1ccnn1C1CCN(Cc2cccc(O)c2)CC1)C1CCCC1,-14.2
11,COc1ccc(CCN2C(=O)CSC2=S)cc1OC,11.5
12,Cc1ccc(OCC(O)CN2CCN(CC(O)COc3ccc(C)cc3)CC2)cc1 (centres unmarked),-8.83
13,CC(=O)N1CCN(CCN=CC2=C(O)CC(c3cccs3)CC2=O)CC1 (centres unmarked),10.4
14,CCOc1ccc(-n2c(-c3ccc(Br)cc3)c[n+]3c2CCCCC3)cc1.[Br-],-46.5
15,CC12CN3CC(C)(CN(C1)C3c1ccccc1)C2O (centres unmarked),9.98
16,CCOc1cccc(C(=O)Nc2ccc3[nH]ncc3c2)c1,21.7
17,CCCn1c(SCC(=O)N2CCN(C(=O)c3ccco3)CC2)nc2ccccc2c1=O,-84.8
18,CCN1CCN(Cc2cc(=O)oc3ccc(C)cc23)CC1,11.9
19,CSCC(C)N1CCC(CO)(CCCc2ccccc2)CC1 (centres unmarked),-11.2
20,Cl.OC(COc1ccc(Br)cc1)CN1CCCC1 (centres unmarked),5.23
21,Cc1nnc(SCc2ccc(C(=O)c3ccc(Cl)cc3)o2)n1-c1ccccc1,-14.1
22,CC1(C)CC(=O)c2cc(OCC(=O)NCCCN3CCN(c4ccc(F)cc4)CC3)ccc2O1,-60.3
23,COc1ccc(-c2c[n+]3c4n2CCCCC4=C(c2ccc(Br)cc2)C3)cc1.[Br-],-79.6

row,Structure (SMILES),"hERG current change (%, negative = inhibition) at 1uM [%]"
1,O=C(O)C(O)C(O)C(=O)O.O=C(c1ccc(F)cc1)C1CCN(CCn2c(=O)[nH]c3ccccc3c2=O)CC1,-9.52
2,CC(C)Oc1ccc(CN2CCC(n3nccc3NC(=O)c3cccnc3)CC2)cc1,-52.6
3,O=[N+]([O-])c1ccc(S(=O)(=O)N2CCN(c3ccnc4cc(Cl)ccc34)CC2)cc1,-77.8
4,CCCCCCCN1CCC(=O)N([C@H](CO)c2ccccc2)CC1,-25.8
5,CC(C(=O)N1CCN(c2ccc([N+](=O)[O-])cc2)CC1)N1C(=O)C2CC=CCC2C1=O (centres unmarked),-50.2
6,CCOC(=O)c1cnc(-n2nc(C)cc2C)nc1NNc1nc(-c2ccccc2)cc(-c2ccccc2)n1,-1.53
7,CN(C)CCCNC(=O)/C(=C/c1ccc(-c2ccc([N+](=O)[O-])cc2)o1)NC(=O)c1ccccc1,-52.5
8,CCN(CC)CCCNC(=O)COc1ccc2oc3c(c2c1)CCCC3.Cl,6.07
9,COc1ccc(C(=O)Nc2c(C)ccc3nsnc23)cc1[N+](=O)[O-],3.23
10,Cc1ccccc1N1CCN(CCCN2C(=O)CC(=C(c3ccccc3)c3ccccc3)C2=O)CC1,3.79
11,CC(C)COC(=O)CCNc1n[nH]c(=O)[nH]c1=O,3.64
12,CCC(C)N(C)Cc1cccc(C2(O)CCN(S(=O)(=O)c3ccc(F)cc3)CC2)c1 (centres unmarked),-30.8
13,c1ccc(-c2nc(NC3CCCC3)c3ccccc3n2)cc1,18.4
14,CCN(CC(=O)Nc1c(F)cccc1F)C(=O)c1ccc(C#N)cc1,8.99
15,COc1cc2ccccc2cc1C(=O)N(CCN(C)C)c1nc2c(OC)ccc(OC)c2s1.Cl,14
16,CCN(CC(=O)NCc1ccc(F)cc1)Cc1nc2ccccc2c(=O)[nH]1,-8.93
17,O=C(CCC(=O)N1CCOc2ccc(Cl)cc21)NCCCN1CCN(c2ccccc2F)CC1,-22.2
18,Cc1ccc(CN2CCN(Cc3cccn3-c3ccc(Cl)cn3)CC2CCO)o1 (centres unmarked),0.259
19,Cc1ccc(CNS(=O)(=O)/C=C/c2ccc3c(c2)OCO3)cc1,-0.964
20,CC(C)c1c(C(=O)N/N=C/c2ccccc2C(=O)O)nnn1-c1nonc1N,7.36
21,CCN(CC)c1ccc(NC(=O)CN2CCN(CC(=O)Nc3ccccc3OC)CC2)cc1,-0.407
22,O=C(CSc1cccc[n+]1[O-])C12CC3CC(CC(C3)C1)C2,6.16
23,CCOC(=O)c1[nH]c2ccc(Br)cc2c1NC(=O)CCN1CCC(C)CC1,-36.9

row,Structure (SMILES),"hERG current change (%, negative = inhibition) at 1uM [%]"
1,CCN1/C(=C/c2ccc3cc(C)ccc3[n+]2CC)Sc2ccccc21.[I-],-100
2,CCOc1ccc(CN2CCN(Cc3cc4ccccc4o3)CC2CCO)cc1 (centres unmarked),-82
3,Cc1cccc[n+]1CCCCCCCCCC[n+]1ccccc1C.[Br-],20.8
4,Cc1ccc(NC(=O)C(C)Sc2nnc(-c3cccnc3)n2-c2ccccc2)cc1 (centres unmarked),-86.2
5,Cn1cc(-c2nnnn2-c2ccc(Cl)cc2)c(=O)c2ccccc21,-66.3
6,CC(C)Cn1c(SCC(=O)N2CCN(C(=O)c3ccco3)CC2)nc2ccccc2c1=O,-42.9
7,CCOC(=O)C1(CCCc2ccccc2)CCN(Cc2cnc(C)s2)CC1,-44.7
8,COc1ccc(F)cc1C(=O)C1CCCN(Cc2ccc(Oc3ncccn3)cc2)C1 (centres unmarked),-34.8
9,CN1CCC(=NNC(=O)CN(c2cccc(Br)c2)S(C)(=O)=O)CC1,1.22
10,CC1CCN(CCCNC(=O)C2CCC(CNS(=O)(=O)c3ccccc3)CC2)CC1 (centres unmarked),16.3
11,CCc1ccc2oc(C(=O)N3CCN(c4ccc(OC)cc4)CC3)cc(=O)c2c1,1.45
12,O=C(Nc1c(C(=O)N2CCC(N3CCCCC3)CC2)oc2ccccc12)c1c(F)cccc1F,-5.22
13,CCOC(=O)C(CC)Sc1nc2c(c(=O)[nH]c(=O)n2C)n1C/C=C(/C)Cl (centres unmarked),-56.9
14,CCCc1cc(=O)oc2cc(C)cc(OCC(=O)NCCCn3ccnc3)c12,-66.7
15,CCOC(=O)C1CCN(C(=O)c2sccc2Cl)CC1,12.5
16,COc1cccc(CN2C(=NC(=O)C3CC3)SC3CS(=O)(=O)CC32)c1 (centres unmarked),14.8
17,CN(C)CC(C)(C)CNC(C(=O)Nc1ccc(Cl)cc1C(F)(F)F)c1ccccc1 (centres unmarked),-72.3
18,CCN(CC)CCn1c(NC(=O)c2ccc(Cl)cc2)nc2ccccc21,-0.305
19,Cc1cccc(N2CCN(C(=O)c3ccc4nc(N5CCCCC5)sc4c3)CC2)c1C,8.76
20,O=C(NC1CC2CCCC(C1)N2Cc1cccs1)N1CCOCC1 (centres unmarked),3.19
21,CC12CC3CC(C)(C1)CC(C(=O)NNC(=O)c1ccncc1)(C3)C2,-7.13
22,Cc1ccc(-c2nnn(CC(=O)N(c3ccc4c(c3)OCCO4)C(C(=O)NCC3CCCO3)c3ccc(F)cc3)n2)o1 (centres unmarked),10.9
23,CCc1ccc(CN(C)C(=O)c2cc(COc3cccc(C(F)(F)F)c3)on2)nc1,6.84

row,Structure (SMILES),"hERG current change (%, negative = inhibition) at 1uM [%]"
1,CCN(CC(=O)NCc1ccc(Cl)cc1)C(=O)c1ccc2cc(OC)ccc2c1,7.72
2,CCOc1ccc(NC(=O)CCC(=O)c2ccc(OC)cc2)cc1,16.1
3,CCN1CCN(c2c(Cl)cccc2NC(=O)c2ccc(Br)o2)CC1,-59.3
4,CCCCn1c(CCNC(=O)c2ccco2)nc2ccccc21,7.54
5,CCCN1CCC(=O)N([C@H](CO)c2ccccc2)CC1,9.74
6,COc1ccc(-c2csc(N(CCCN(C)C)C(=O)c3ccccc3Cl)n2)cc1.Cl,-12.5
7,CN(C)S(=O)(=O)c1ccc(C(=O)OCCCN=C2NS(=O)(=O)c3ccccc32)cc1,-5.83
8,CC(/C=N/n1c(-c2ccco2)n[nH]c1=S)=C\c1ccco1,13.9
9,CC(Oc1ccc(Cl)cc1)C(=O)OCC(=O)Nc1ncc(Cl)cc1Cl (centres unmarked),3.29
10,Cc1ccc2nc(SCC(=O)N3CCCCC3)nc(=O)n2c1,12.4
11,Br.Cc1ccc(C2=CSC3=NCCN23)cc1,11.3
12,COc1ccc(/C=N/NC(=O)c2ccc(F)cc2)cc1CN1CCc2cc(OC)c(OC)cc2C1C (centres unmarked),-99.1
13,CC(C)N(C)C1CCN(C(=O)Nc2ccc(Cl)c(Cl)c2)CC1,-19.5
14,CC(CN1CCC(n2nccc2NC(=O)C2CCCC2)CC1)c1ccccc1 (centres unmarked),2.95
15,CC(=O)N1N=C(c2ccc(Br)cc2)CC1c1cn(C)c2ccccc12 (centres unmarked),9.41
16,COCCNc1nc(SCC(=O)N2CCN(c3ccccc3)CC2)nc2ccccc12,-94.4
17,COc1ccc(NC(=S)N(CCCN2CCCC2)Cc2cccs2)cc1,-7.06
18,COc1cccc(CN(C)CC(=O)NCc2ccccc2Cl)c1OC,10.6
19,Cc1cc(C)c[n+](CC(=O)c2c(C)cc(C)c([N+](=O)[O-])c2C)c1.[Br-],-52.7
20,Cc1ccc(-n2c(C)nnc2SCC(=O)N2CCc3ccccc3C2)cc1,-19.6
